Bioassay records deposited in PubChem BioAssay by National Center for Advancing Translational Sciences (NCATS).
LmPK inhibitor: qHTS Assay for Inhibitors of Leishmania Mexicana Pyruvate Kinase (LmPK) | Q27686 | Potency, µM (titrated, usually from 57.5 µM), for the others: top-dose activity change, negative = inhibition, hits mostly inhibitors | purified LmPK, Kinase-Glo ATP luminescence, 1 h | hit rate 0.37% among 290,000; also: potency is read from the fitted curve at half-maximal effect; % is scaled to controls: 0 for no effect and ±100 for the full control effect
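Kinase-Glo luminescence read after 1 h RT reaction of 0.1 nM LmPK with 0.5 mM PEP and 0.1 mM ADP. Activity scaled between uninhibited and enzyme-free controls.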
Tb PYK inh: qHTS of Trypanosoma Brucei Inhibitors. Potency, µM (doses to about 76.8 µM), for inactives: at the top dose activity, negative = inhibition, most hits filed as inhibitors. TbPYK enzyme, Kinase-Glo Plus ATP luminescence, 45 min. hit rate 0.12% among 410,000. pyruvate kinase (Trypanosoma brucei), Q57TT1; also: potency is read from the fitted curve at half-maximal effect; % is scaled to controls: 0 for no effect and ±100 for the full control effect; nearly all actives have a fitted effect of over 50% in size
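Glycolytic pyruvate kinase of T. brucei was incubated with substrate, test compound and 130 uM ADP for 45 minutes at room temperature. Luminescent Kinase-Glo Plus signal was measured after 10 minutes.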
Giardia FBPA inh: qHTS Assay for Inhibitors of Fructose-1,6-bisphosphate Aldolase from Giardia Lamblia | A8B2U2 | hit rate 0.71% among 290,000 | purified Giardia FBPA | Potency, µM (series often up to 59.6 µM), without a hit: at the top dose activity, negative = inhibition, most hits filed as inhibitors | AID 2451, 2010; also: potency is read from the fitted curve at half-maximal effect; % is scaled to controls: 0 for no effect and ±100 for the full control effect; nearly all actives have a fitted effect of over 55% in size
Target sequence (A8B2U2 whole entry, looked up): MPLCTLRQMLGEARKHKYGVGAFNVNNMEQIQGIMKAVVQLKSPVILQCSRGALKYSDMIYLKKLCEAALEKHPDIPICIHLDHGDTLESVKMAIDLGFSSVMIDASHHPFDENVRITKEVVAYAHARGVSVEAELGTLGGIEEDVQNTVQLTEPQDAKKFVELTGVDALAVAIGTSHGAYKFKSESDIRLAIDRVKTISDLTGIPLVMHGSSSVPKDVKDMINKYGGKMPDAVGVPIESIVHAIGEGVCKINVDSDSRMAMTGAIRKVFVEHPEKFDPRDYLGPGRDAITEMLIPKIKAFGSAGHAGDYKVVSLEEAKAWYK
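Giardia FBPA (40 nM reagent) was preincubated 10 min at RT with compound (up to 57.5 uM final), then substrate plus GAPDH/TPI/NAD/arsenate coupling system with diaphorase/resazurin was added; resorufin fluorescence (525/598 nm) was read after 20 min.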
Sm TGR inh: qHTS Assay for the Inhibitors of Schistosoma Mansoni Peroxiredoxins; Schistosoma mansoni thioredoxin glutathione reductase (TGR), Q962Y6; purified TGR, DTNB reduction, TNB absorbance 405 nm; Potency, µM (top dose mostly 114 µM), inactives show top-dose activity change, negative = inhibition, usual class: inhibitors; hit rate 3% among 360,000; also: potency is read from the fitted curve at half-maximal effect; % is scaled to controls: 0 for no effect and ±100 for the full control effect; nearly all actives have a fitted effect of over 60% in size
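Kinetic colorimetric format: TGR-catalysed, NADPH-driven DTNB reduction monitored via TNB absorbance. Enzyme dispensed at 20 nM; compound exposure 15 min at room temperature before reaction start.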
Shiga inhibitor: A qHTS for Small Molecule Inhibitors of Shiga Toxin; hit rate 9.2% among 290,000; inhibition, % at 38.7 µM; AID 2315, 2010; Vero cells, Shiga toxin protein synthesis inhibition reporter; in the data active = inhibition mostly above about 28%, no sharp cut-off; inactive = mostly below about 43%; also: 0% is about no effect
Cycloheximide cs: Cycloheximide Counterscreen for Small Molecule Inhibitors of Shiga Toxin | cell reporter, cycloheximide protein synthesis inhibition counterscreen | max response, % | hit rate 12% among 300,000 | AID 2314, 2010; in the data active = max response mostly above about 13%, no sharp cut-off; inactive = mostly below about 14%; also: read at 38.3 µM for the half of the compounds with a filed dose; 0% is about no effect
* = called active by the depositor; ? = inconclusive; . = no result given; + = active, no number; [ ] = another dose, or the depositor's remark. The full list was thinned out, with hits kept by preference. Unless noted, calls follow the shape of the dose curve; as a rule, active = well fitted curve in the direction sought with a large enough effect; inconclusive = small, poorly fitted or top-dose-only effect, or another doubt; inactive = no such curve, though single readings can be large; an effect the other way counts as inactive or inconclusive.

SMILES	LmPK inhibitor	Tb PYK inh	Giardia FBPA inh	Sm TGR inh	Shiga inhibitor	Cycloheximide cs
CC(C)CN(CCCNC(=O)CN1N=C(c2ccccc2)CCC1=O)CC(C)C	.	-2%	.	6%	.	.
CCN1C(=S)SC(=O)C1=C1C=C(C)N(Cc2ccco2)C(C)=C1	1%	3%	-18%	-36%	96*	55*
COc1ccc(NC(=O)c2ccc(COc3ccccc3)o2)cc1	1%	-25%	1%	1%	24	21*
CSc1ccccc1C(=O)N1CCCC(CNC(=O)c2ccc(F)cc2)C1 (stereo not drawn)	2%	-3%	4%	-5%	30	19
Cc1ccc(C(=O)Nc2nnc(CC(=O)N/N=C/c3ccc(O)c(O)c3)s2)cc1	1%	4%	?	45µM*	8	24*
N#CCSc1nnc2ccc3ccccc3n12	-2%	-4%	0%	5%	+	13*
Cc1nnc2c3ccccc3nc(N3CCN(c4cccc(Cl)c4)CC3)n12	.	2%[15.4 µM]	.	2%	.	.
COc1ccc(CNC(=O)c2[nH]c(C)c(C(C)=O)c2C)cc1	-3%	0%	3%	2%	18	-1
COc1ccc(OCc2cc(C(=O)N3CCCCCC3)no2)c(Cl)c1	-12%	-2%	.	-5%	68*	47*
Cc1cnc(NC(=O)C2CC=CCC2)s1 (stereo not drawn)	-6%	2%	0%	-13%	45*	24*
COc1cc(CNCCN(C)C)c(Br)cc1OCC(=O)NCc1ccccc1	3%	2%	-8%	-2%	8	-7
C/C(=N\Nc1nc(C)cc(-c2ccccc2)n1)c1ccc(C)o1	-2%	4%	.	-1%	7	8
C/C(=N\Nc1c(Cl)c(Cl)nc(C(=O)O)c1Cl)c1ccc(O)cc1	-3%	0%	-19%	-7%	-5	-1
C[C@H](NC(=O)[C@@H]1CSC2c3ccccc3C(=O)N21)C(=O)NCCc1ccccc1 (stereo partly drawn)	5%	3%	.	2%	51*	43*
COc1ccc(Cc2c(-c3cccc(Cl)c3)nc3c(C)cc(Br)cn23)c(C)c1	.	1%	.	.	.	.
CCOC(=O)C1=C(C)NC(=O)NC1c1ccc(N2CCC(c3ccccc3)=N2)cc1 (stereo not drawn)	1%	1%	1%	?	26*	11*
C=CCn1c(SCc2ccc(C(=O)Nc3nccs3)cc2)nnc1-c1ccc(C)c(Cl)c1	0%	-5%	-1%	1%	18	-1
CN(C)S(=O)(=O)c1cccc(C(=O)Nc2cc(S(=O)(=O)N3CCOCC3)ccc2N2CCCC2)c1	.	-22%	.	.	.	.
O=C(Nc1ccc(C(F)(F)F)cc1)C(Cc1ccccc1)n1cccc1 (stereo not drawn)	.	-11%	.	-3%	8	-2
C/C(=N\NC(=O)c1cc(Br)ccc1O)c1cccc(NC(=O)c2ccccc2F)c1	-14%	-5%	.	-4%	43*	19
Cc1ccc(Cl)cc1NC(=O)CSc1nc2c(c(=O)[nH]1)CN(Cc1ccccc1)CC2	.	6%	.	2%	.	.
Cc1ccccc1OCCOc1ccccc1C=C(C#N)C#N	5%	.	-10%	4µM*	36*	28*
CS(=O)(=O)c1ccc2nc(NC(=O)c3ccc(NS(=O)(=O)c4ccc(F)c(F)c4)cc3)sc2c1	2%	-4%	-7%	-4%	28	15
Cn1nc(C(=O)N2CCCc3ccccc32)c2ccccc2c1=O	-8%	1%	0%	2%	-6	1
O=C(CNC(=O)c1cccs1)c1ccc(Cl)cc1	-5%	-6%	-13%	1%	79*	37*
SMILES	LmPK inhibitor	Tb PYK inh	Giardia FBPA inh	Sm TGR inh	Shiga inhibitor	Cycloheximide cs
O=C(CC1CC2CCC1C2)Nc1nc(-c2ccccn2)cs1 (stereo not drawn)	7%	-12%	?	-16%	78*	46*
O=C(CSc1nnc(C2CCCCC2)n1Cc1ccccc1)NCc1ccco1	3%	-22%	-14%	?	24	16*
CC1CCC(NC(=O)COC(=O)CNC(=O)c2ccc3ccccc3c2)CC1 (stereo not drawn)	.	-8%	.	-15%	.	.
COc1cc(OC)cc(C(=O)Nc2nnc3n2CCS3)c1	.	2%	.	2%	.	.
CC1(N2CCOCC2)CC2(O)C(=[N+]1[O-])CCc1c2no[n+]1[O-] (stereo not drawn)	0%	-9%	?	32µM*	-7	9
O=C(Nc1ccc2c(c1)OCO2)c1cccc(S(=O)(=O)N2CCCC2)c1	-1%	1%	-11%	-9%	41*	24*
CCOC(=O)c1cccc(NC(=O)c2nn(-c3ccc(OC)cc3)c(=O)c3c2c2ccccc2n3C)c1	.	-3%	.	2%	.	.
COc1ccc(CCc2cc(OC)cc(=O)o2)cc1	3%	-1%	-2%	5%	32	19*
CN[C@@H]1[C@H](O[C@@H]2O[C@H](C)[C@@](O)(CO)[C@H]2O[C@H]2[C@H](O)[C@H](O)[C@H](N=C(N)N)[C@@H](O)[C@@H]2N=C(N)N)O[C@@H](CO)[C@H](O)[C@H]1O	.	.	1%	.	-17	13
N#Cc1nc(Cc2ccccc2)oc1NCc1ccccc1Cl	0%	-5%	-7%[12.9 µM]	15%	41*	48*
CCc1ccc(-n2nc3ccc(NC(=O)c4cc5ccccc5o4)cc3n2)cc1	.	-5%	.	5%	.	.
CSc1ncc(CN2CCCC(C(=O)Nc3ccc(-c4ccco4)cc3)C2)cn1 (stereo not drawn)	1%	-15%	1%	18µM*	11	5
O=C(N/N=C/c1ccc2c(c1)OCO2)c1ccccn1	11µM*	-17%	-23%	-27%	93*	39*
CC1CCCCC1NC(=O)NC(=O)COC(=O)c1nccnc1N (stereo not drawn)	.	1%	.	.	.	.
CCc1ccc(NC(=O)c2ccc3c(=O)n4c(nc3c2)CCCCC4)cc1	2%	2%	0%	5%	47*	37*
Cc1sc(NC(=O)C2CCCCC2)c(C#N)c1-c1ccccc1	5%	-9%	-10%	-19%	142*	57*
COc1ccc(-c2cc(NC=O)c3ncc(-c4cccc(C(F)(F)F)c4)n3c2)cc1OC	.	-2%	.	.	.	.
O=C(c1csnn1)N1CCC2(CCCN(c3ccccc3)C2)CC1	.	-8%	0%	.	.	.
CC(=O)n1cc(C(C[N+](=O)[O-])SCCN)c2ccccc21 (stereo not drawn)	3%	?	?	8.9µM*	-3	9
Cc1cc(NN)nc(Cc2ccccc2)n1	-1%	0%	?	-7%	-3	-2
COc1ccc2c(c1)c1c(c(=O)n(-c3cccc(C)c3)c(=O)n1CC(=O)NCc1ccc(C)cc1)n2C	.	-12%	.	-3%	.	.
CC(C(=O)NCc1ccccc1)n1cc([N+](=O)[O-])cn1 (stereo not drawn)	-2%	5%	-2%	3%	6	8
